This note sets out measurements from PubChem BioAssay AID1272365 (Small Molecule Screening Facility, UW Madison, 2018).

Values joined by “and” are separate entries in the source; they are usually repeats but may differ in a detail not shown here. Identical values can stand only once. About 2,600 (0.6%) of roughly 430,000 compounds were called active. The sample holds actives, similar compounds and a random draw of the others, so the mix is not that of the screen. Unmarked numbers belong to inactive results. Rule as the data show it: active = inhibition mostly above about 37% (no sharp cut-off); inactive = mostly below about 20%.

Broadly, the inhibition is the relative decrease from the control value, in per cent.

The test system of the experiment is PriA–SSB C-terminal tail interaction (Klebsiella pneumoniae). The experiment can be described thus: blocks PriA binding to SSB C-terminal tail, primary screen, biochemical, AlphaScreen (AID 1272365).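 Also: plate controls were negative control peptide for no effect and reference peptide for full effect.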 To be noted: AlphaScreen SSBct-PriA binding, biotinylated peptide; at 33 µM, stronger effect = higher value. For orientation: Bead proximity is the source of the signal in Alpha formats.
With `CCOC(=O)CNC(=O)NC1CC(=O)N(c2ccccc2)C1` (stereo not drawn), the inhibition was 32%.

For `Cn1cc(NC(=O)N2CCc3ccccc3C2)c2ccccc21`, the inhibition was -3%.

As to `CCN(CC)CCOc1ccc2c(c1)C(=NNC(=O)c1ccccn1)c1cc(OCCN(CC)CC)ccc1-2`, the inhibition is 42.9% (active).

In the case of `CCOC(=O)c1ccccc1NC(=O)Cn1cnc2c(cnn2-c2ccc(C)cc2C)c1=O`, the inhibition was 20%.

For the molecule `Cc1nc(-c2cccs2)sc1CNC(=O)c1ccc(=O)[nH]c1`, the inhibition is 5%.

For `O=C(Nc1cc2ccccc2cc1NC(=O)c1ccc(N2C(=O)CCC2=O)cc1)c1ccc(N2C(=O)CCC2=O)cc1`, the inhibition was 0%.

With `Cc1ccc2c(c1)C1CN(C)CCC1N2C(=O)c1ccccc1NS(=O)(=O)c1ccc(F)cc1C` (stereo not drawn), the inhibition is -3.86%.

Take `CN(C)CC#CCNC(=O)c1c(F)cccc1Cl`: the inhibition was -2%.

For the molecule `O=C(CSc1ccc(-c2ccc(-n3cccn3)cc2)nn1)Nc1ccc([N+](=O)[O-])cc1`, the inhibition was -0.41%.

Take `CCOC(=O)CSc1nnc(CNC(=O)Cc2ccccc2)n1-c1ccccc1OC`: the inhibition is -1.32%.

`O=C(Oc1cccc(C(=S)N2CCOCC2)c1)c1cccc(Cl)c1`: the inhibition was 45.9% (active).

`COC(=O)/C=C1\SC(=NNC(=O)c2ccccc2)NC1=O`: the inhibition is -6.67%.

Take `N#CC1=C(N)Oc2c(ccc3cccnc23)C1c1ccncc1` (stereo not drawn): the inhibition is 65.3% (active).

Take `O=C(NCc1ccc2c(c1)OCO2)c1csc(Nc2ccccc2)n1`: the inhibition is 0% (active).

For the molecule `O=C(NCCn1ccnc1-c1ncccn1)NCc1cccs1`, the inhibition was 71% (active).

`O=C(c1ccccc1)c1sc(NC(=O)c2cc(-c3ccccc3)nc3ccccc23)nc1-c1ccccc1`: the inhibition was 10%.

`COc1cc(NC(=O)CSc2nccn3nc(-c4ccc(Cl)cc4)cc23)cc(OC)c1`: the inhibition is 3%.

`O=S(=O)(NCc1cc(C2CC2)n(C2CCCC2)n1)c1ccc(Br)s1`: the inhibition is -11%.

Regarding `C=CCn1c(SCC(=O)N2CCOCC2)nc2scc(-c3ccccc3Cl)c2c1=O`, the inhibition is -1%.

In the case of `O=C(Nc1nc(CCC(=O)N2CCN(c3ncccn3)CC2)cs1)NC1CCCCC1`, the inhibition is -9%.

As to `Cc1cc(NC(=O)C(=O)NCc2cccnc2)ccc1N1CCCC1=O`, the inhibition was 0%.

As to `N#Cc1nc(-c2cccc3ccccc23)oc1N`, the inhibition is -28.7%.

Consider `C=CCNC(=S)NN=C(C)c1cc(OC)c(OC)c(OC)c1`, for which the inhibition was -5.43%.

For the molecule `Cc1ccc2cc(C)c(N3CCC(C)CC3)nc2c1`, the inhibition was -34.6%.

As to `CCC(=O)N1CCc2ccc(NC(=O)CCC3CCCC3)cc2C1`, the inhibition is -6%.

For `O=[N+]([O-])c1ccccc1Nc1ccc(O)cc1`, the inhibition was 46.7% (active).

For the molecule `CCOC(=O)c1c(NC(=O)CSc2nnc(CN3CCOCC3)n2C)sc2c1CCCC2`, the inhibition was -3.23%.

For the molecule `COC(=O)N1CCc2c(sc(NC(=O)c3cccc(N4C(=O)CCC4=O)c3)c2C#N)C1`, the inhibition was -11%.

Turning to `Cc1ccc(OCc2nc(C#N)c(N3CCCC3)o2)cc1`, the inhibition is -11.1%.

On to `O=C(Cc1csc(NC(=O)c2ccccc2)n1)NCc1ccccn1`, for which the inhibition is 0%.

As to `Oc1c(CN2CCOCC2)ccc(CN2CCOCC2)c1O`, the inhibition is -7.99%.

Turning to `OC(COCc1ccco1)CN1CCN(c2ccccc2)CC1` (stereo not drawn), the inhibition is -2.32%.

On to `O=c1[nH]c(=S)[nH]c2sc3c(c12)CCC3`, for which the inhibition is 18%.

For `COc1ccc2nc(N(CCN(C)C)C(=O)c3ccc(S(=O)(=O)N4CCCc5ccccc54)cc3)sc2c1`, the inhibition was 41% (active).

For the molecule `Cc1cc(C)c2c(n1)nn1c(NCc3ccc(Cl)cc3Cl)cc(C)nc21`, the inhibition is -9%.

As for `O=C(COc1ccccc1[N+](=O)[O-])NC1CC1`, the inhibition is -0.67%.

`O=C(Cc1csc(SCc2ccc(Cl)cc2)n1)Nc1ccc2c(c1)OCO2`: the inhibition was 1%.

Consider `CS(=O)(=O)N1CCC[C@H]1C(=O)Nc1nc(-c2ccccn2)cs1`, for which the inhibition is 75% (active).

In the case of `Cc1cccc(C(=O)Nc2nnc(Cc3c[nH]c4ccccc34)s2)c1`, the inhibition was 6.73%.

In the case of `Cc1ccccc1-c1nc(CSc2nc(C)c(Cc3ccccc3)c(=O)[nH]2)c(C)o1`, the inhibition is 7%.

On to `Cc1cc(-c2nnc(NC(=O)C(c3ccccc3)c3ccccc3)o2)nn1C`, for which the inhibition is 85% (active).

As for `Cc1ccc2nc3sc(Nc4ccc(C)c(Cl)c4)nn3c(=O)c2c1`, the inhibition is -4%.

On to `O=C(c1ccc(=O)[nH]n1)N1CCCC(Cc2nc(-c3ccsc3)no2)C1` (stereo not drawn), for which the inhibition is -8%.

In the case of `Cc1ccc(NC(=O)C2CCCN2S(=O)(=O)c2cccc3cccnc23)c(C)c1` (stereo not drawn), the inhibition is -5.79%.

Regarding `O=C(Cc1nnc(-c2ccc3ncccc3c2)o1)NCc1ccc(Cl)cc1`, the inhibition was 2%.

Regarding `Cc1cc(OCC(=O)NCCc2ccccc2)ccc1C(C)C`, the inhibition is -16% and -56%.

As to `Cn1nc(CNS(=O)(=O)/C=C/c2ccccc2)c2c1CCCC2`, the inhibition was -3%.

On to `Cc1ccc(NC(=O)CCc2csc(NC(=O)c3ccc(=O)[nH]c3)n2)cc1Cl`, for which the inhibition was -9%.

For `c1ccc(OCc2nc(-c3ccccn3)n[nH]2)cc1`, the inhibition is 104% (active).

Regarding `CCCCOCCCn1c(NS(=O)(=O)c2ccc3ccccc3c2)c(S(=O)(=O)c2ccc(C)cc2)c2nc3ccccc3nc21`, the inhibition is 59.9% (active).

Take `O=C(NC[C@H]1CCCN1c1ccccc1)c1cc(-c2ccco2)[nH]n1`: the inhibition was 47% (active).

On to `O=C(COc1ccc(Cl)cc1Cl)NCC(=O)N/N=C\c1cccs1`, for which the inhibition was -6%.

In the case of `CCCCOC(=O)NCN1C(=O)C2C3C=CC(C3)C2C1=O` (stereo not drawn), the inhibition was 9.26%.

For `CC(=NNC(=O)c1ccc(F)cc1)c1ccccn1`, the inhibition was -1.36%.

As for `O=[N+]([O-])c1ccc(N2CCCCC2)c2cccnc12`, the inhibition is 46.9%.

As for `NC(=NOC(=O)C1CCCCC1)c1ccc(Br)cc1`, the inhibition is -26.4%.

With `Cc1cc(C(=O)OCC(=O)NCc2ccco2)c(C)n1-c1ccccc1`, the inhibition is -5.93%.

As to `O=C(C1CC(=O)N(c2ccc(F)cc2)C1)N1CCN(c2ccccc2)CC1` (stereo not drawn), the inhibition is -4.67%.

As to `COCCOCc1ccc(O)c2ncccc12`, the inhibition is 114% (active).

Take `CC(=O)c1c(C)n(-c2ccc(N(C)C)cc2)c2ccc(OCC(N)=O)cc12`: the inhibition is -18.2%.

As to `Cc1ccccc1OCC(=O)NCCS(=O)(=O)N1CCN(Cc2ccccc2)CC1`, the inhibition was -5%.

Regarding `Cc1cc(-c2nnc(NC(=O)C(C)C)o2)nn1C`, the inhibition was -2%.

Consider `O=C(NCC(c1ccco1)N1CCc2ccccc21)C(=O)Nc1ccccc1[N+](=O)[O-]` (stereo not drawn), for which the inhibition was 42% (active).
